This passage reports binding signal results from paper PMC11006913.

Holding throughout (test): PBM; 200 nM protein, PBS
Common to all, as to settings: dsDNA, one strand shown

For test [1], the target named is NKX2-5 (Homo sapiens, UniProt P52952 125-210, R139K).
Test [2] addresses HOXA4 (Homo sapiens, UniProt Q00056 201-287, W262R).
Test [3] deals with HOXA2 (Homo sapiens, UniProt O43364 129-215, R185T).
Test [4] has as its target HOXA4 (Homo sapiens, UniProt Q00056 201-287, R217L).
In test [5] the target is HOXA2 (Homo sapiens, UniProt O43364 129-215, R185K).
Sequence of HOXA2 (Homo sapiens, UniProt O43364 129-215, R185K) (O43364 129-215 R185K): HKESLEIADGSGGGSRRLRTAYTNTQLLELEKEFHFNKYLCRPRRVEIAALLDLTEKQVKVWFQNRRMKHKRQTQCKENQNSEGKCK
The target of test [6] is HOXA4 (Homo sapiens, UniProt Q00056 201-287).
Sequence of HOXA4 (Homo sapiens, UniProt Q00056 201-287) (Q00056 201-287): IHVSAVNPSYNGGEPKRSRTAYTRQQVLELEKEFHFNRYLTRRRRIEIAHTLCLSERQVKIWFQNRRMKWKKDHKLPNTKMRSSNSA
Test [7] concerns the target HOXA2 (Homo sapiens, UniProt O43364 129-215, Y150S).
For test [8], the target named is HOXA4 (Homo sapiens, UniProt Q00056 201-287, W262F).
Sequence of HOXA4 (Homo sapiens, UniProt Q00056 201-287, W262F) (Q00056 201-287 W262F): as the sequence (Q00056 201-287) above, with W62F counted along it
The target in test [9] is HOXA2 (Homo sapiens, UniProt O43364 129-215).
Sequence of HOXA2 (Homo sapiens, UniProt O43364 129-215) (O43364 129-215): as the sequence (O43364 129-215 R185K) above, with K57R counted along it
The target of test [10] is NKX2-5 (Homo sapiens, UniProt P52952 125-210).
Sequence of NKX2-5 (Homo sapiens, UniProt P52952 125-210) (P52952 125-210): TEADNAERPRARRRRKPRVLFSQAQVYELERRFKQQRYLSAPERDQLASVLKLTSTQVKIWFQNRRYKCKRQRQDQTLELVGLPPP
Test [11] concerns the target T1, PAX4 (Homo sapiens, UniProt O43316 9-242, R200K).
T1 sequence: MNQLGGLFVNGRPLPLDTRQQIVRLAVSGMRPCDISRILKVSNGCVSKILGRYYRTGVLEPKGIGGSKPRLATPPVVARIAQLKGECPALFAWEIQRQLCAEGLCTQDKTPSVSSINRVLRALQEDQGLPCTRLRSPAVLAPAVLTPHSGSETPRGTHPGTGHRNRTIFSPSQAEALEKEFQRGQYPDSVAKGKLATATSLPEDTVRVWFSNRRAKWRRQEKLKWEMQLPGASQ

In test [12] the target is T2, PAX4 (Homo sapiens, UniProt O43316 9-242).
T2 sequence: T1 sequence with K192R

In test [13] the target is T3, PAX4 (Homo sapiens, UniProt O43316 9-242, R200Q).
T3 sequence: T1 sequence with K192Q

Test [14] deals with T4, PAX4 (Homo sapiens, UniProt O43316 9-242, F177V).
T4 sequence: T1 sequence with F169V, K192R

Test [15] has as its target T5, PAX4 (Homo sapiens, UniProt O43316 9-242, F177Y).
T5 sequence: T1 sequence with F169Y, K192R

The target of test [16] is T6, PAX4 (Homo sapiens, UniProt O43316 9-242, R227W).
T6 sequence: T1 sequence with K192R, R219W

In test [17] the target is VAX1 (Homo sapiens, UniProt Q5SQQ9 86-172).
Sequence of VAX1 (Homo sapiens, UniProt Q5SQQ9 86-172) (Q5SQQ9 86-172): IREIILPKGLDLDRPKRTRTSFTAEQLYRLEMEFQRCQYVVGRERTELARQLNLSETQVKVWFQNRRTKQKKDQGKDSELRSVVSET
In test [18] the target is VAX1 (Homo sapiens, UniProt Q5SQQ9 86-172, T142I).
Sequence of VAX1 (Homo sapiens, UniProt Q5SQQ9 86-172, T142I) (Q5SQQ9 86-172 T142I): as the sequence (Q5SQQ9 86-172) above, with T57I counted along it
Test [19] has as its target VAX1 (Homo sapiens, UniProt Q5SQQ9 86-172, K157R).
The target of test [20] is PRRX1 (Homo sapiens, UniProt P54821 80-166, F113S).
Sequence of PRRX1 (Homo sapiens, UniProt P54821 80-166, F113S) (P54821 80-166 F113S): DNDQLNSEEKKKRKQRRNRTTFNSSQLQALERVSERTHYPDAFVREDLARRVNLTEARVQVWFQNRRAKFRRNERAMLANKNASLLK
Test [21] deals with PRRX1 (Homo sapiens, UniProt P54821 80-166).
Sequence of PRRX1 (Homo sapiens, UniProt P54821 80-166) (P54821 80-166): as the sequence (P54821 80-166 F113S) above, with S34F counted along it
Test [22] has as its target T7, SIX6 (Homo sapiens, UniProt O95475 114-200, L167I).
T7 sequence: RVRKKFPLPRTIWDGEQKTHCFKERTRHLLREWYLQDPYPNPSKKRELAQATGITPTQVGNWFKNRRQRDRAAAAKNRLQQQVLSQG

The target of test [23] is T8, SIX6 (Homo sapiens, UniProt O95475 114-200, L143V).
T8 sequence: T7 sequence with L30V, I54L

Test [24] deals with T9, SIX6 (Homo sapiens, UniProt O95475 114-200, H141N).
T9 sequence: T7 sequence with H28N, I54L

Test [25] deals with T10, SIX6 (Homo sapiens, UniProt O95475 114-200, T165P).
T10 sequence: T7 sequence with T52P, I54L

Test [26] has as its target T11, SIX6 (Homo sapiens, UniProt O95475 114-200, L167M).
T11 sequence: T7 sequence with I54M

For test [27], the target named is T12, SIX6 (Homo sapiens, UniProt O95475 114-200, L143M).
T12 sequence: T7 sequence with L30M, I54L

Test [28] deals with T13, SIX6 (Homo sapiens, UniProt O95475 114-200, L143I).
T13 sequence: T7 sequence with L30I, I54L

In test [29] the target is T14, SIX6 (Homo sapiens, UniProt O95475 114-200, T165G).
T14 sequence: T7 sequence with T52G, I54L

Test [30] has as its target T15, SIX6 (Homo sapiens, UniProt O95475 114-200, T139Q).
T15 sequence: T7 sequence with T26Q, I54L

The target in test [31] is T16, SIX6 (Homo sapiens, UniProt O95475 114-200, T165A).
T16 sequence: T7 sequence with T52A, I54L

Test [32] concerns the target T17, SIX6 (Homo sapiens, UniProt O95475 114-200, L167V).
T17 sequence: T7 sequence with I54V

For test [33], the target named is T18, SIX6 (Homo sapiens, UniProt O95475 114-200).
T18 sequence: T7 sequence with I54L

In test [34] the target is T19, SIX6 (Homo sapiens, UniProt O95475 114-200, T165I).
T19 sequence: T7 sequence with T52I, I54L

Where a chain is given by its changes, count along the chain named.

Sequence of NKX2-5 (Homo sapiens, UniProt P52952 125-210, R139K) (P52952 125-210 R139K): as the sequence (P52952 125-210) above, with R15K counted along it
Sequence of HOXA4 (Homo sapiens, UniProt Q00056 201-287, W262R) (Q00056 201-287 W262R): as the sequence (Q00056 201-287) above, with W62R counted along it
Sequence of HOXA4 (Homo sapiens, UniProt Q00056 201-287, R217L) (Q00056 201-287 R217L): as the sequence (Q00056 201-287) above, with R17L counted along it
Sequence of VAX1 (Homo sapiens, UniProt Q5SQQ9 86-172, K157R) (Q5SQQ9 86-172 K157R): as the sequence (Q5SQQ9 86-172) above, with K72R counted along it
Sequence of HOXA2 (Homo sapiens, UniProt O43364 129-215, R185T) (O43364 129-215 R185T): as the sequence (O43364 129-215 R185K) above, with K57T counted along it
Sequence of HOXA2 (Homo sapiens, UniProt O43364 129-215, Y150S) (O43364 129-215 Y150S): as the sequence (O43364 129-215 R185K) above, with Y22S, K57R counted along it

As to CCCCCAAC, the binding signal in the test with NKX2-5 [1] was 8.66 upbm affinity estimate (log intensity, higher = more binding, comparable within an allelic series); with HOXA4 [2] it was 9.78 upbm affinity estimate (log intensity, higher = more binding, comparable within an allelic series); with HOXA2 [3], 6.99 upbm affinity estimate (log intensity, higher = more binding, comparable within an allelic series); in the test with HOXA4 [4], 9.67 upbm affinity estimate (log intensity, higher = more binding, comparable within an allelic series); with HOXA2 [5] it was 10.3 upbm affinity estimate (log intensity, higher = more binding, comparable within an allelic series); with HOXA4 [6], 9.61 upbm affinity estimate (log intensity, higher = more binding, comparable within an allelic series). The binding signal in the test with HOXA2 [7] is 10.3 upbm affinity estimate (log intensity, higher = more binding, comparable within an allelic series); in the test with HOXA4 [8] it was 9.75 upbm affinity estimate (log intensity, higher = more binding, comparable within an allelic series); with HOXA2 [9], 6.95 upbm affinity estimate (log intensity, higher = more binding, comparable within an allelic series); in the test with NKX2-5 [10], 8.6 upbm affinity estimate (log intensity, higher = more binding, comparable within an allelic series).
For the sequence ACGCCGGC, the binding signal in the test with NKX2-5 [1] was 8.53 upbm affinity estimate (log intensity, higher = more binding, comparable within an allelic series); in the test with PAX4 [11], 9.13 upbm affinity estimate (log intensity, higher = more binding, comparable within an allelic series); with PAX4 [12] it was 9.3 upbm affinity estimate (log intensity, higher = more binding, comparable within an allelic series); in the test with PAX4 [13] it was 9.23 upbm affinity estimate (log intensity, higher = more binding, comparable within an allelic series); with PAX4 [14] it was 9.3 upbm affinity estimate (log intensity, higher = more binding, comparable within an allelic series); in the test with PAX4 [15], 9.27 upbm affinity estimate (log intensity, higher = more binding, comparable within an allelic series). In addition, the binding signal with PAX4 [16] is 9.27 upbm affinity estimate (log intensity, higher = more binding, comparable within an allelic series); with NKX2-5 [10] it was 8.56 upbm affinity estimate (log intensity, higher = more binding, comparable within an allelic series).
For the sequence CAGCCCCC, the binding signal with NKX2-5 [1] was 8.75 upbm affinity estimate (log intensity, higher = more binding, comparable within an allelic series); with HOXA4 [2], 9.74 upbm affinity estimate (log intensity, higher = more binding, comparable within an allelic series); with HOXA4 [4] it was 9.65 upbm affinity estimate (log intensity, higher = more binding, comparable within an allelic series); with HOXA4 [6], 9.71 upbm affinity estimate (log intensity, higher = more binding, comparable within an allelic series); with VAX1 [17] it was 7.33 upbm affinity estimate (log intensity, higher = more binding, comparable within an allelic series); in the test with VAX1 [18], 7.4 upbm affinity estimate (log intensity, higher = more binding, comparable within an allelic series). Also, the binding signal in the test with HOXA4 [8] is 9.62 upbm affinity estimate (log intensity, higher = more binding, comparable within an allelic series); with VAX1 [19], 7.13 upbm affinity estimate (log intensity, higher = more binding, comparable within an allelic series); with NKX2-5 [10], 8.67 upbm affinity estimate (log intensity, higher = more binding, comparable within an allelic series).
Turning to AGCCGACA, the binding signal with NKX2-5 [1] was 8.87 upbm affinity estimate (log intensity, higher = more binding, comparable within an allelic series); with PRRX1 [20] it was 9.45 upbm affinity estimate (log intensity, higher = more binding, comparable within an allelic series); with PRRX1 [21] it was 9.49 upbm affinity estimate (log intensity, higher = more binding, comparable within an allelic series); with NKX2-5 [10], 9.05 upbm affinity estimate (log intensity, higher = more binding, comparable within an allelic series).
As for CGGCGCCG, the binding signal is 9.06 upbm affinity estimate (log intensity, higher = more binding, comparable within an allelic series) with NKX2-5 [1]; 8.88 upbm affinity estimate (log intensity, higher = more binding, comparable within an allelic series) with SIX6 [22]; 8.75 upbm affinity estimate (log intensity, higher = more binding, comparable within an allelic series) with SIX6 [23]; 9.2 upbm affinity estimate (log intensity, higher = more binding, comparable within an allelic series) in the test with PRRX1 [20]; 8.89 upbm affinity estimate (log intensity, higher = more binding, comparable within an allelic series) with SIX6 [24]; 9.09 upbm affinity estimate (log intensity, higher = more binding, comparable within an allelic series) with SIX6 [25]. In addition, the binding signal with SIX6 [26] is 8.86 upbm affinity estimate (log intensity, higher = more binding, comparable within an allelic series); in the test with SIX6 [27], 8.74 upbm affinity estimate (log intensity, higher = more binding, comparable within an allelic series); with SIX6 [28], 8.87 upbm affinity estimate (log intensity, higher = more binding, comparable within an allelic series); with SIX6 [29] it was 8.96 upbm affinity estimate (log intensity, higher = more binding, comparable within an allelic series); in the test with SIX6 [30], 8.91 upbm affinity estimate (log intensity, higher = more binding, comparable within an allelic series); with SIX6 [31], 8.83 upbm affinity estimate (log intensity, higher = more binding, comparable within an allelic series). The binding signal in the test with SIX6 [32] was 8.85 upbm affinity estimate (log intensity, higher = more binding, comparable within an allelic series); with SIX6 [33], 8.9 upbm affinity estimate (log intensity, higher = more binding, comparable within an allelic series); in the test with SIX6 [34] it was 8.84 upbm affinity estimate (log intensity, higher = more binding, comparable within an allelic series); with PRRX1 [21], 9.48 upbm affinity estimate (log intensity, higher = more binding, comparable within an allelic series); in the test with NKX2-5 [10] it was 9.14 upbm affinity estimate (log intensity, higher = more binding, comparable within an allelic series).
